Assay results: PubChem BioAssay (NCI)
Compounds without any hit were thinned out: in the full panel of roughly 79,000, 15% have a hit. No stated cut-off is given here; in the data, active means growth inhibition above about 70%; inactive means the rest.

Tests used:
[1] = NCI Yeast Anticancer Drug Screen. Data for the rad50 strain (AID 155);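 further: 0% = growth of vehicle-only cultures of the same strain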; conditions: S. cerevisiae rad50 strain growth inhibition; at 50.0 µM; hits give high values
Method in brief: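 Readout: growth inhibition relative to vehicle-treated cultures. Compound exposure was carried out in a genetically defined yeast strain deficient in DNA damage repair.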

[2] = NCI Yeast Anticancer Drug Screen. Data for the mec2-1 strain (AID 157); conditions: S. cerevisiae mec2-1 strain, at 50.0 µM, hits give high values
Method in brief: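 Yeast mec2-1 mutant treated with compound. Readout: growth inhibition vs vehicle controls.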

[3] = NCI Yeast Anticancer Drug Screen. Data for the sgs1 mgt1 strain (AID 161);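 further: 0% = growth of cultures given vehicle only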; conditions: S. cerevisiae sgs1 mgt1 strain, at 50.0 µM, hits give high values
Method in brief: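 Read-out: growth inhibition vs vehicle controls. Cells: mutant yeast strain deficient in DNA damage repair.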

[4] = NCI Yeast Anticancer Drug Screen. Data for the cln2 rad14 strain (AID 165);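 further: 0% = growth equal to vehicle treated cultures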; conditions: S. cerevisiae cln2 rad14 strain, at 50.0 µM, hits give high values
Method in brief: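 cln2 rad14 yeast strain; compound exposure; growth inhibition read vs vehicle controls.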

[5] = NCI Yeast Anticancer Drug Screen. Data for the bub3 strain (AID 167); conditions: S. cerevisiae bub3 mutant strain, at 50.0 µM, hits give high values
Method in brief: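 Readout: yeast growth inhibition, expressed relative to vehicle-only wells. The test organism is a mutant strain from a panel with lesions in DNA repair or checkpoint genes.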

[6] = NCI Yeast Anticancer Drug Screen. Data for the mlh1 rad18 strain (AID 175); conditions: S. cerevisiae mlh1 rad18 strain growth inhibition; at 50.0 µM; hits give high values
Method in brief: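 Yeast w/ defined DNA-repair lesions; compound exposure; growth vs vehicle controls → % inhibition.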

Measured: growth inhibition

C(CCN1CN(CCCCN2CCOCC2)CN(CCCCN2CCOCC2)C1)CN1CCOCC1
inactive: [1] 12.8% | [2] 4.75% | [3] 10.4% | [4] -5.5% | [5] -1.75% | [6] 29.6%

CCC(Cc1ccco1)C(=O)NC(N)=O (stereo not drawn)
inactive: [1] -10.2% | [2] 4.4% | [3] -9.8% | [4] -9.1% | [5] 0.65% | [6] 11.3%

CCN(CC)c1ccc2c(c1)Cc1ccccc1-2
inactive: [1] 25.8% | [2] 1.15% | [3] 9.2% | [4] 4.4% | [5] -18.9% | [6] -5.65%

COC(=O)NN/C=C(\C=Nc1ccccc1)[N+](=O)[O-]
inactive: [1] -0.25% | [2] 11.1% | [3] 17.4% | [4] 18.4% | [5] 12.9% | [6] 5.4%

O=C(CC(=O)Nc1ccccc1)NNC(c1cc(N=Nc2ccc(Br)cc2)ccc1O)P(O)O (stereo not drawn)
inactive: [1] -4.65% | [2] 6.25% | [3] -10.4% | [4] -3.2% | [5] -14% | [6] -38%

O=Cc1ccc2c(c1)CC1(Cc3ccccc3C1)C2
inactive: [1] -3.35% | [2] -47.8% | [3] -10.8% | [4] -7.2% | [5] 9.9% | [6] -30.3%

CC1=CC(=O)C=CC1=Nc1ccc(N(C)C)cc1
inactive: [1] 19.3% | [2] 32.6% | [3] 47.9% | [4] 9.35% | [5] 39.4% | [6] 16.4%

Cc1cc(C)cc(Sc2c([N+](=O)[O-])ncn2C)c1
inactive: [1] 7.65% | [2] 19.3% | [3] -16.7% | [4] 21.1% | [5] 29.2% | [6] 39.7%

O=C(CC(C(=O)c1cccs1)c1ccsc1)c1ccc(Cl)s1 (stereo not drawn)
inactive: [1] -5.35% | [2] -15% | [3] -11.1% | [4] 4.2% | [5] -2.2% | [6] -5.05%

COC(CCCl)c1ccc(C)cc1 (stereo not drawn)
inactive: [1] -9.4% | [2] -66.4% | [3] -24% | [4] 3.8% | [5] -29.9% | [6] 1.8%

CC(=O)Nc1cscc1NC(C)=O
inactive: [1] -3.8% | [2] -10.7% | [3] 6.05% | [4] -0.2% | [5] 16.9% | [6] -9.5%

COc1cc(/C(=C\c2ccccc2N)C(=O)O)cc(Br)c1OC
inactive: [1] 9.35% | [2] -8.2% | [3] -11.2% | [4] 4.65% | [5] 0% | [6] 1.65%

COc1ccc(/C=C2\CCC(CNc3cc(C)on3)C2=O)cc1 (stereo not drawn)
inactive: [1] 21.5% | [2] -14.6% | [3] 17.1% | [4] 37.1% | [5] 29.1% | [6] -19.4%

Cc1cc(-c2ccc(N=Nc3c(C)nn(-c4ccc(S(=O)(=O)O)cc4)c3O)c(C)c2)ccc1N=Nc1ccc(O)c(C(=O)O)c1
inactive: [1] 26% | [2] 12.4% | [3] 26.2% | [4] 20.9% | [5] 18.6% | [6] 21%

COc1ccc(C2C(C#N)=C(S)N(C3OC(COC(C)=O)C(OC(C)=O)C(OC(C)=O)C3OC(C)=O)C(c3ccccc3)=C2C(C)=O)cc1 (stereo not drawn)
inactive: [1] 44% | [2] 38.4% | [3] 42% | [4] -4.2% | [5] -38.9% | [6] 39%

O=C(O)C1CSCN1 (stereo not drawn)
inactive: [1] -3.85% | [2] -22.9% | [3] -3.2% | [4] 1.1% | [5] 1% | [6] 18.3%

CCCCCCCCCCCCCCCCOc1ccc(-c2cc(=O)n(C)n2C)cc1
inactive: [1] 6% | [2] -18.6% | [3] -19.1% | [4] -8.45% | [5] -2.9% | [6] -4.05%

O=C1CSc2ccnc(=O)n21
inactive: [1] -0.1% | [2] -10% | [3] 16.7% | [4] 11.1% | [5] -9.8% | [6] -8.1%

Cc1ccc(NC(=O)CSc2nnc(-c3ccc(N=Cc4ccc(Cl)cc4)cc3)o2)cc1
inactive: [1] 2.3% | [2] -36.9% | [3] 12.5% | [4] -59.8% | [5] -15.8% | [6] 18.6%

CCCCCCCCCCCC1=C(O)C(=O)C(I)=C(O)C1=O
inactive: [1] 63.2% | [2] 58.5% | [3] 63.1% | [4] 51.3% | [5] 14.4% | [6] 54.7%

COC(=O)/C(=N\NC(=S)NN)C(C(=O)C(=O)Nc1ccccc1C(N)=O)c1nc2ccccc2[nH]c1=O (stereo not drawn)
inactive: [1] 24.9% | [2] 6.9% | [3] 14.9% | [4] -42.5% | [5] -4.5% | [6] 23.1%

COC(=O)c1nc(=S)[nH]c(C(=O)OC)c1C(=O)c1ccccc1
inactive: [1] -25.9% | [2] -12.9% | [3] -27.4% | [4] 36% | [5] -25.4% | [6] -16.4%

Nc1c(S(=O)(=O)O)cc(Br)c2c1C(=O)c1ccccc1C2=O
inactive: [1] 54.5% | [2] 15.8% | [3] 38.7% | [4] 38% | [5] 45.8% | [6] 56.4%

CCCC(=O)Nc1cc(C(=O)O)cc([N+](=O)[O-])c1
inactive: [1] 2.05% | [2] -15.6% | [3] 4.8% | [4] -26.2% | [5] 22.5% | [6] -4.45%

CC(=O)NNc1nc(C)c(C(/C=C/c2ccc(/C=C/C(=N\NC(=O)c3ccncc3)c3sc(NNC(C)=O)nc3C)cc2)=N/NC(=O)c2ccncc2)s1
inactive: [1] -16.6% | [2] -7.35% | [3] -8.95% | [4] 12.7% | [5] 1.4% | [6] -13.3%

CC1(C=O)CCCC2(C)[C@@H]1CCC13CC(CO)C(CC[C@H]12)C3 (stereo partly drawn)
inactive: [1] 19.4% | [2] 5.7% | [3] 10.8% | [4] 16.6% | [5] 14.1% | [6] 18.6%

Nc1nc(=S)c2[nH]cnc2[nH]1
inactive: [1] -19.6% | [2] -4.95% | [3] -21.4% | [4] -91.7% | [5] 9.55% | [6] -125%

O=C(CO)c1ccc(-c2ccccc2)cc1
inactive: [1] -8% | [2] -12.4% | [3] -19.1% | [4] -12.7% | [5] 4.95% | [6] 16.2%

CC(C)(C)c1cc2c3c(c1)C(C(F)(F)F)(C(F)(F)F)OS3(=O)(O)OC2(C(F)(F)F)C(F)(F)F
inactive: [1] 22.5% | [2] 38.8% | [3] 15.8% | [4] -2.25% | [5] 4.2% | [6] 39%

CSC1C(OC(=O)c2ccccc2)C(COC(=O)c2ccccc2)OC1n1cnc2ncnc(NC(=O)c3ccccc3)c21 (stereo not drawn)
inactive: [1] 45.4% | [2] 20.4% | [3] 34.6% | [4] 29.4% | [5] 6.45% | [6] 38.8%

CCOC(=O)C(/C=N\c1[nH]ncc1C#N)=C(/C(=O)OCC)c1ccc(O)cc1
inactive: [1] 4.55% | [2] 5.9% | [3] -13.7% | [4] -21.2% | [5] -3% | [6] 15.4%

COc1ccc(NC(=O)C2=C(SC)C(C#N)C(=O)N=C2N)cc1 (stereo not drawn)
inactive: [1] -25.1% | [2] -12.5% | [3] 0.2% | [4] 19.7% | [5] -31.4% | [6] 1.3%

CN=C1c2ccccc2C(=O)c2c1c(O)n(-c1ccccc1)c2O
inactive: [1] 27.9% | [2] 15.3% | [3] 20.9% | [4] 21.5% | [5] 29.4% | [6] 36.8%

COc1ccc(S(=O)(=O)N/N=C/c2cc(I)cc([N+](=O)[O-])c2O)cc1OC
inactive: [1] 35% | [2] 22.1% | [3] 17.1% | [4] 4.95% | [5] -3.75% | [6] 38%

CCOC(=O)CC(=O)C(=O)NNC1=NCCN1
inactive: [1] 7.15% | [2] 11.6% | [3] 23.6% | [4] 2.45% | [5] 13.3% | [6] 15.2%

C[C@]12CC[C@@H]3c4ccc(OP(=O)(O)O)cc4CC[C@H]3[C@@H]1CCC2=O
inactive: [1] -7% | [2] 4.9% | [3] -22.7% | [4] -23.9% | [5] -24.6% | [6] -14.1%

O=c1[nH]c(=O)n(C2OC(CO)C(O)C2O)cc1I (stereo not drawn)
inactive: [1] -10.2% | [2] -9.95% | [3] -6.9% | [4] 15.2% | [5] 5.6% | [6] -13.8%

CN(C)CC1CCC2=C(C1=O)C(c1ccccc1)C1=C(CCC(CN(C)C)C1=O)O2 (stereo not drawn)
inactive: [1] 1.55% | [2] 2.1% | [3] -1.7% | [4] 13.4% | [5] 4.3% | [6] 3.7%
